Experimental data from the supplement of paper PMC12282887.
± gives the standard deviation of the averaged measurements.

Key:
Experiment in all cases: promoter activity interaction Z-score (Lux/OD deviation from empty-vector control); higher = stronger promoter induction by the compound
[1] = tested on: E. coli BW25113 acrABp lux reporter
Outline: (§1)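 E. coli BW25113 (wild type or marA, soxS or rob deletion) carrying low-copy luxCDABE promoter reporters grew in 40 µl LB Lennox in 384-well plates at 37°C. Each compound was tested at four 1:2 dilutions in biological duplicates. OD600 and luminescence were read every 30 min for 12 h. Areas were taken over 0–8 h (wild type) or 1–9 h (mutants), and wells below 10% of median growth area were removed. The score is the Z-transformed residual of growth-normalised luminescence fitted against the empty-vector control.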

[2] = tested on: E. coli BW25113 marRABp lux reporter
Outline: as §1

[3] = tested on: E. coli BW25113 micFp lux reporter
Outline: as §1

[4] = tested on: E. coli BW25113 ompFp lux reporter
Outline: as §1

[5] = tested on: E. coli BW25113 robp lux reporter
Outline: as §1

[6] = tested on: E. coli BW25113 soxSp lux reporter
Outline: as §1

[7] = tested on: E. coli BW25113 tolCp lux reporter
Outline: as §1

[8] = 0.011 µg/ml, genetic background: wild type
[9] = 0.011 µg/ml, genetic background: ΔmarA
[10] = 0.011 µg/ml, genetic background: Δrob
[11] = 0.011 µg/ml, genetic background: ΔsoxS
[12] = 0.022 µg/ml, genetic background: wild type
[13] = 0.022 µg/ml, genetic background: ΔmarA
[14] = 0.022 µg/ml, genetic background: Δrob
[15] = 0.022 µg/ml, genetic background: ΔsoxS
[16] = 0.044 µg/ml, genetic background: wild type
[17] = 0.044 µg/ml, genetic background: ΔmarA
[18] = 0.044 µg/ml, genetic background: Δrob
[19] = 0.044 µg/ml, genetic background: ΔsoxS

## C[C@@H](O)[C@H]1C(=O)N2C(C(=O)O)=C(S[C@@H]3CN[C@H](C(=O)N(C)C)C3)[C@H](C)[C@H]12 [Meropenem]
[1]; [8]
  promoter activity interaction Z-score: -0.325 ± 0.13
[1]; [9]
  promoter activity interaction Z-score: -0.25 ± 1.2
[1]; [10]
  promoter activity interaction Z-score: -0.499 ± 0.11
[1]; [11]
  promoter activity interaction Z-score: -0.443 ± 0.38
[1]; [12]
  promoter activity interaction Z-score: -0.443 ± 0.2
[1]; [13]
  promoter activity interaction Z-score: 0.239 ± 0.72
[1]; [14]
  promoter activity interaction Z-score: -0.429 ± 0.27
[1]; [15]
  promoter activity interaction Z-score: -0.714 ± 0.56
[1]; [16]
  promoter activity interaction Z-score: -0.272 ± 0.31
[1]; [17]
  promoter activity interaction Z-score: -0.463 ± 0.48
[1]; [18]
  promoter activity interaction Z-score: -0.0657
[1]; [19]
  promoter activity interaction Z-score: -1.05 ± 0.84
[2]; [8]
  promoter activity interaction Z-score: -0.451 ± 0.26
[2]; [9]
  promoter activity interaction Z-score: -0.532 ± 0.041
[2]; [10]
  promoter activity interaction Z-score: -0.399 ± 0.031
[2]; [11]
  promoter activity interaction Z-score: -0.178 ± 0.1
[2]; [12]
  promoter activity interaction Z-score: -0.13 ± 0.065
[2]; [13]
  promoter activity interaction Z-score: -0.4 ± 0.097
[2]; [14]
  promoter activity interaction Z-score: -0.114 ± 0.41
[2]; [15]
  promoter activity interaction Z-score: 0.18 ± 0.22
[2]; [16]
  promoter activity interaction Z-score: 0.785
[2]; [17]
  promoter activity interaction Z-score: -0.754
[2]; [18]
  promoter activity interaction Z-score: 1
[2]; [19]
  promoter activity interaction Z-score: -0.0187
[3]; [8]
  promoter activity interaction Z-score: -0.112 ± 0.01
[3]; [9]
  promoter activity interaction Z-score: 0.0252 ± 0.018
[3]; [10]
  promoter activity interaction Z-score: -0.116 ± 0.077
[3]; [11]
  promoter activity interaction Z-score: -0.229 ± 0.14
[3]; [12]
  promoter activity interaction Z-score: 0.415 ± 0.16
[3]; [13]
  promoter activity interaction Z-score: -0.0395 ± 0.041
[3]; [14]
  promoter activity interaction Z-score: 0.325 ± 0.09
[3]; [15]
  promoter activity interaction Z-score: 0.0746 ± 0.14
[3]; [16]
  promoter activity interaction Z-score: -0.67 ± 0.27
[3]; [17]
  promoter activity interaction Z-score: -0.111 ± 0.099
[3]; [18]
  promoter activity interaction Z-score: -0.153 ± 0.23
[3]; [19]
  promoter activity interaction Z-score: 0.149 ± 0.13
[4]; [8]
  promoter activity interaction Z-score: -0.54 ± 0.28
[4]; [9]
  promoter activity interaction Z-score: -0.583 ± 0.092
[4]; [10]
  promoter activity interaction Z-score: -0.754 ± 0.17
[4]; [11]
  promoter activity interaction Z-score: -0.418 ± 0.015
[4]; [12]
  promoter activity interaction Z-score: -0.588 ± 0.17
[4]; [13]
  promoter activity interaction Z-score: -0.0893 ± 0.4
[4]; [14]
  promoter activity interaction Z-score: -0.761 ± 1
[4]; [15]
  promoter activity interaction Z-score: 0.398 ± 0.68
[4]; [16]
  promoter activity interaction Z-score: -2.42 ± 0.71
[4]; [17]
  promoter activity interaction Z-score: -1.11 ± 1.2
[4]; [18]
  promoter activity interaction Z-score: -3.33
[4]; [19]
  promoter activity interaction Z-score: -0.548 ± 0.013
[5]; [8]
  promoter activity interaction Z-score: 0.101 ± 0.27
[5]; [9]
  promoter activity interaction Z-score: -0.585 ± 0.075
[5]; [10]
  promoter activity interaction Z-score: -0.128 ± 0.22
[5]; [11]
  promoter activity interaction Z-score: -0.321 ± 0.77
[5]; [12]
  promoter activity interaction Z-score: -0.965 ± 0.67
[5]; [13]
  promoter activity interaction Z-score: 0.101 ± 0.13
[5]; [14]
  promoter activity interaction Z-score: -0.78 ± 0.081
[5]; [15]
  promoter activity interaction Z-score: 0.872 ± 0.96
[5]; [16]
  promoter activity interaction Z-score: -1.9
[5]; [17]
  promoter activity interaction Z-score: -1.13 ± 0.46
[5]; [18]
  promoter activity interaction Z-score: -2.08 ± 0.078
[5]; [19]
  promoter activity interaction Z-score: -1.54 ± 0.12
[6]; [8]
  promoter activity interaction Z-score: -0.0716 ± 0.075
[6]; [9]
  promoter activity interaction Z-score: -0.0983 ± 0.033
[6]; [10]
  promoter activity interaction Z-score: -0.37 ± 0.018
[6]; [11]
  promoter activity interaction Z-score: 0.00722 ± 0.14
[6]; [12]
  promoter activity interaction Z-score: -0.334 ± 0.51
[6]; [13]
  promoter activity interaction Z-score: -0.124 ± 0.17
[6]; [14]
  promoter activity interaction Z-score: -0.218 ± 0.073
[6]; [15]
  promoter activity interaction Z-score: 0.588 ± 0.26
[6]; [17]
  promoter activity interaction Z-score: -1.21
[6]; [18]
  promoter activity interaction Z-score: -0.982 ± 0.23
[6]; [19]
  promoter activity interaction Z-score: 0.387 ± 0.062
[7]; [8]
  promoter activity interaction Z-score: -0.834 ± 0.2
[7]; [9]
  promoter activity interaction Z-score: -1.09 ± 0.39
[7]; [10]
  promoter activity interaction Z-score: -0.937 ± 0.21
[7]; [11]
  promoter activity interaction Z-score: -0.582 ± 0.57
[7]; [12]
  promoter activity interaction Z-score: -0.873 ± 0.14
[7]; [13]
  promoter activity interaction Z-score: -0.075 ± 1
[7]; [14]
  promoter activity interaction Z-score: -1.42 ± 0.33
[7]; [15]
  promoter activity interaction Z-score: -0.223 ± 0.39
[7]; [16]
  promoter activity interaction Z-score: -1.14
[7]; [17]
  promoter activity interaction Z-score: -0.703
[7]; [18]
  promoter activity interaction Z-score: -1.44 ± 0.34
[7]; [19]
  promoter activity interaction Z-score: 0.705
